TEAD-YAP block = TEAD-YAP interaction inhibition; 640,000 compounds, 1.4% hits; HEK-TIYL cells, TEAD-Gal4/YAP UAS-luciferase luminescence; inhibition, % at 9.12 µM; in the data active means inhibition above about 32%;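 further: 0% = median of test compound wells and 100% = reference inhibitor wells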
GPR151 ag = activators of human GPR151 | PathHunter beta-arrestin GPR151 cells, luminescence | activation, % at 11.2 µM | Q8TDV0 | 650,000 compounds, 1% hits; in the data active means activation above about 4.9%;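 further: 0% = median of compound wells and 100% = cells with positive control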
MITF inh = inhibitors of human MITF; O75030; AlphaScreen MITF homodimerization, bead proximity signal; inhibition, % at 2.6 µM; 650,000 compounds, 0.91% hits; AID 1259374; in the data active means inhibition above about 50%;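 further: 0% = vehicle wells with protein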
FBW7 act = activators of human E3 ligase FBW7 | Q969H0 | AlphaScreen FBW7–phospho-cyclin E peptide binding, activator screen | normalized activity (activation), % at 26.1 µM | 650,000 compounds, 0.13% hits | AID 1259310; in the data active means normalized activity above about 1.9%;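 further: purified mutant Fbw7 with reduced substrate affinity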
Target sequence (Q969H0 whole entry, looked up): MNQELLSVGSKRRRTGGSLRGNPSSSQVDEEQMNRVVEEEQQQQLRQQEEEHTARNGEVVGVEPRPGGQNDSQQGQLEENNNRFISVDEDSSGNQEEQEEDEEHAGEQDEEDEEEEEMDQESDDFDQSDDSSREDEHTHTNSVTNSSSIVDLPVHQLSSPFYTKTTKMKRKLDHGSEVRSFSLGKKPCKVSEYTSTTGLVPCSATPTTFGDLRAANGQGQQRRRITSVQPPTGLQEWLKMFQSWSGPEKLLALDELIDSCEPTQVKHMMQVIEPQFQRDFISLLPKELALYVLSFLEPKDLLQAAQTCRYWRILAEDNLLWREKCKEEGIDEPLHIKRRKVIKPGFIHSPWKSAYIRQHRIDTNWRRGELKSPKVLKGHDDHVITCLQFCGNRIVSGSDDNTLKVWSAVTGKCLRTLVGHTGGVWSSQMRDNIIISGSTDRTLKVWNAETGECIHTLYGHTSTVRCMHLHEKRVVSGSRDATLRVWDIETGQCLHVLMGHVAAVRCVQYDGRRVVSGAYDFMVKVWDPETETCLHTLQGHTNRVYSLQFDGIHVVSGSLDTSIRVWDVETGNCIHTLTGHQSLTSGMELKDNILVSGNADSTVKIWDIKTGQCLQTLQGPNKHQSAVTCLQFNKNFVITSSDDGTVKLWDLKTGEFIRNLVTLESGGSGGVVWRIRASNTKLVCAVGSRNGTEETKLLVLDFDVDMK
MITF inh conf = human MITF inhibition, confirmation. shares compounds with MITF inh. AlphaScreen MITF homodimerization, biotin/His-MITF beads. inhibition, % at 2.6 µM. 4,700 compounds, 16% hits;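 active means inhibition above a cutoff derived from the DMSO control wells, cut at about 28% in these data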;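 further: 0% = MITF dimer wells with DMSO only; inhibitors lower the bead chemiluminescence by keeping MITF from dimerizing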
AS interf DR = counter-screen: compounds optically interfering with AlphaScreen; 480 compounds, 6% hits; IC50, µM; AID 1259373; AlphaScreen optical interference counterscreen, cell-free; shares compounds with MITF inh; call rule not given here
AS interf ctr = counter-screen: compounds optically interfering with AlphaScreen | shares compounds with MITF inh | LysRS AlphaScreen counterscreen, signal interference, triplicate | inhibition, % at 2.6 µM | 4,700 compounds, 7.6% hits;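 active means inhibition above a cutoff derived from the DMSO control wells, cut at about 30% in these data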
The depositor's hits bear a star; . = not tested or not shown. Shown are actives, neighbours in structure and some others; about 3.5% of the full set was active somewhere.

SMILES | TEAD-YAP block | GPR151 ag | MITF inh | FBW7 act | MITF inh conf | AS interf ctr | others
CC1Cc2ccccc2N1C(=O)CNCC(c1ccccc1)N(C)C (stereo unspecified) | -3.1 | -0.3 | 66.8* | -0.7 | 16.0 | 25.1
CCC[C@@H]1NC(=O)[C@H]2CN(C(=O)NC3CCCCC3)CCN2C1=O | 4.9 | 0.7 | 76.7* | 0.1 | 71.1* | -10.1 | AS interf DR=>6.48
O=C(CCl)Nc1ccc(CN2CCCCC2)cc1 | -3.7 | -1.2 | 15.7 | 0.4 | . | .
O=C(Cc1ccccc1)Nc1ccccc1C(=O)NCc1ccccc1 | -11.6 | -1.7 | -18.2 | 0.0 | . | .
Cc1cc(NC(=O)C(C)NCc2cccs2)no1 (stereo unspecified) | -37.1 | 1.1 | 54.2* | -0.3 | 6.0 | 6.2
O=C1N[C@@H](CC2CCCCC2)C(=O)N2CCN(C(=O)NCc3ccccc3)C[C@H]12 | 3.3 | 0.7 | 77.4* | -0.1 | 68.4* | -8.9 | AS interf DR=>6.48
O=C(C1CCN(Cc2ccc(F)cc2)CC1)N1CCN(Cc2ccccc2)CC1 | 2.1 | 1.2 | 62.0* | -0.2 | 7.3 | 14.0
CCN1CCCC1CNCc1ccccc1Cl (stereo unspecified) | 5.2 | -0.8 | 2.2 | 0.1 | . | .
COc1ccc(C2=NN(CC(=O)NCCCN3CCCCC3C)C(=O)CC2)cc1 (stereo unspecified) | -4.1 | 0.6 | 3.3 | -0.2 | . | .
COc1ccc(-c2nnc(SCC(=O)Nc3ccc(Cl)cc3C)o2)cc1 | 21.0 | -0.2 | -21.9 | 0.0 | . | .
COC(=O)c1sc(N2C(=O)C(=O)/C(=C(/O)c3ccc(Cl)cc3)C2c2cccc(Br)c2)nc1C (stereo unspecified) | 2.5 | 0.4 | 1.1 | 0.0 | . | .
COc1cccc(CN2CCN(CC3CC=CCC3)CC2)c1OC (stereo unspecified) | 7.3 | -0.8 | 80.8* | -0.3 | 12.4 | 19.1
CSc1ccc(CN2CCN(Cc3cccc4ccccc34)CC2)cc1 | -7.8 | 0.6 | 74.4* | -0.1 | 14.2 | 19.8
CCn1c2ccccc2c2cc(CN3CCN(Cc4ccccc4C(F)(F)F)CC3)ccc21 | 4.5 | -1.7 | 70.0* | -0.1 | 14.5 | 17.4
O=S(=O)(NCC1CCCO1)c1ccc(NS(=O)(=O)c2ccc(F)cc2)cc1 (stereo unspecified) | -2.9 | 1.4 | 3.7 | 0.0 | . | .
O=C(Nc1cccnc1)c1ccc2c(c1)C(=O)N(C1CCCCC1)C2=O | -5.7 | -1.5 | -3.9 | 0.1 | . | .
OC1/C(=C/c2ccc3c(c2)OCO3)Oc2ccccc21 (stereo unspecified) | -2.1 | 0.8 | 53.3* | 0.1 | -5.4 | -4.4
CN(C)CCOCCOc1cccc2ccccc12 | 14.0 | -0.2 | 62.6* | -0.2 | -1.2 | -1.1
Cc1cc(C)cc(NC(=O)C2C3C=CC4(O3)C2C(=O)N(C2CCC(C)CC2)C4C(=O)NC2CCCCC2)c1 (stereo unspecified) | 11.1 | 0.2 | 10.6 | 0.2 | . | .
Cc1ccc(NS(=O)(=O)c2cn(C)c(=O)n(C)c2=O)cc1C | -3.4 | 1.6 | -4.6 | 0.0 | . | .
CN(C(=O)Cc1ccc(NC2=NC3CS(=O)(=O)CC3S2)cc1)C1CCCCC1 (stereo unspecified) | -7.7 | 4.0 | 57.8* | -0.9 | 56.2* | 42.2*
CC1CCCCN1C(=O)CN1CCN(c2ncccn2)CC1 (stereo unspecified) | -9.1 | -0.1 | 54.5* | 0.0 | 3.2 | 11.3
CCN(C(=O)CN1CCN(C)CC1)c1cccc2ccccc12 | 1.7 | -0.4 | 84.5* | -0.1 | -4.4 | -4.3
COC(=O)C1=C(C)NC(=O)C1(NC(=O)c1cccc(C)c1)C(F)(F)F (stereo unspecified) | -4.0 | 1.4 | 14.3 | -0.1 | . | .
O=C1CN(C(=O)C2CCCC2)C(c2ccccc2)c2cc(F)ccc2N1 (stereo unspecified) | 6.3 | -0.8 | -6.6 | 0.0 | . | .
SMILES | TEAD-YAP block | GPR151 ag | MITF inh | FBW7 act | MITF inh conf | AS interf ctr | others
COC(=O)c1ccccc1OCCOCCOc1cccc2cccnc12 | -6.9 | 0.7 | 1.3 | 0.1 | . | .
Cc1ccccc1CN1CCN(C2CCCCCC2)CC1 | 1.9 | 0.4 | 68.8* | -0.2 | -7.8 | 2.0
CCOc1cc(C=C2C(=O)NC(=O)NC2=O)ccc1OCc1cccc(F)c1 | 1.6 | -0.4 | -10.9 | -0.8 | . | .
Cc1ccc(C(C)C)c(OCC#CCN2CCOCC2)c1 | -9.8 | -1.3 | 54.9* | 0.1 | 3.9 | 14.3
CC1(C)C2CCC1(C)C(NCC(O)COc1ccc(C#N)cc1)C2 (stereo unspecified) | 4.5 | -0.5 | 76.8* | -0.2 | -18.4 | -4.4
COc1ccc(CN2CCN(Cc3cccc4ccccc34)CC2)cc1 | 10.2 | -0.3 | 57.5* | -0.1 | 20.9 | 19.0
COc1ccc(-c2cc3ccc(O)c(CN4CCOCC4)c3oc2=O)cc1 | -2.9 | -1.4 | 7.8 | 0.2 | . | .
CCOc1ccc(OCCCNCCO)cc1 | 13.3 | -2.1 | 18.2 | 0.0 | . | .
CCOC(=O)N1CCN(S(=O)(=O)c2ccc3c(c2)OCCO3)CC1 | -4.2 | -1.1 | -13.7 | -0.1 | . | .
Cc1c(Cc2ccccc2)c(N2CCC(C)CC2)n2c(nc3ccccc32)c1C#N | 5.0 | 0.4 | 12.5 | -0.1 | . | .
COc1ccc(S(=O)(=O)NCC2CCCN(C3C4CC5CC(C4)CC3C5)C2)cc1 (stereo unspecified) | -15.3 | 1.4 | -1.1 | 0.0 | . | .
CCCN1CCC(N2CCN(S(=O)(=O)c3ccc(F)cc3)CC2)CC1 | 11.6 | 0.6 | 54.5* | 0.1 | 8.8 | 11.4
CSc1ccc(-c2cc(=O)c3ccccc3o2)cc1 | -61.3 | -0.7 | 5.3 | -0.7 | . | .
CC1CCN(Cc2c(F)cccc2F)CC1 | -10.8 | 3.7 | 62.7* | 0.1 | -2.8 | 1.7
O=C(c1ccc(Cn2nnc3ccccc3c2=O)cc1)N1CCc2ccccc2C1 | 1.7 | 0.1 | -6.8 | 0.0 | . | .
CN1CCN(Cc2cc(Br)c(O)c3ncccc23)CC1 | 83.8* | -0.6 | 104.8* | -1.0 | 112.9* | 100.6*
CC(C)[C@H]1NC(=O)[C@H]2CN(C(=O)NC3CCCCC3)CCN2C1=O | 5.0 | 0.7 | 75.9* | -0.2 | 71.7* | -11.6 | AS interf DR=>6.48
COc1ccc(/C=N\NC(=O)C2COc3cc4ccccc4cc3O2)c(O)c1 (stereo unspecified) | 15.4 | 0.7 | -16.6 | -0.1 | . | .
COc1cc(/C=N/NC(=O)Cc2csc(N3CCOCC3)n2)cc(OC)c1O | 4.2 | -0.2 | 0.4 | 0.1 | . | .
CN1CCN(CCCOc2ccc(OCc3ccccc3)cc2)CC1 | -40.0 | -0.6 | 58.9* | 0.0 | 3.0 | 4.9
COc1ccc(CCNC(=O)c2cnc(Nc3ccc(N4CCOCC4)cc3)s2)cc1 | -12.8 | 2.6 | -1.4 | 0.2 | . | .
c1ccc(C2CCC(N3CCN(C4CCCCCC4)CC3)CC2)cc1 (stereo unspecified) | -3.4 | -0.8 | 62.9* | -0.2 | 1.8 | 14.6
O=C(CN1CCN(C(=O)c2cnccn2)CC1)c1cccs1 | -2.0 | -0.5 | 52.8* | 0.0 | 3.7 | 15.7
COc1ccc2c(c1)CCC2C(=O)Nc1cc(Nc2ccccc2C(N)=O)ccn1 (stereo unspecified) | 12.7 | -0.2 | -2.5 | -0.1 | . | .
CC(NCC1(N2CCOCC2)CCCCC1)C(=O)N1CCc2ccccc21 (stereo unspecified) | -3.2 | -2.0 | 53.0* | 0.0 | -0.5 | 7.3
COc1ccc(-c2nc3cc(NC(=O)c4cc5ccccc5cc4OC)ccc3o2)cc1 | -13.6 | -1.2 | 6.8 | 0.3 | . | .
CC(=O)N1CCC[C@H]1C(=O)N1CCCC(c2[nH]ncc2Cc2ccccc2)C1 (stereo partly specified) | -4.3 | 0.4 | 8.2 | 0.0 | . | .
Oc1ccc(CNc2cccc(Cl)c2)c2cccnc12 | 14.9 | -0.5 | 52.3* | -1.2 | 107.1* | 100.3*

Bioassay records as filed in PubChem.
